Compound activity from PubChem BioAssay.
TDP1 cell CPT – growth inhibition of DT40 Tdp1-/-;hTDP1 cells with camptothecin (screen for TDP1 inhibitors) | Potency, µM (doses to about 46.2 µM), without a hit: at the highest dose activity change, negative = growth inhibition, actives largely listed as inhibitors | chicken DT40 Tdp1-/-;hTDP1 cells + 20 nM CPT, ATP luminescence, 48 h | 420,000 compounds, 12% hits; further: potency means the concentration at half of the fitted maximal effect; nearly all actives have a fitted effect of over 55% in size
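Chicken DT40 Tdp1-/- cells stably complemented with human TDP1 were seeded at 400 cells/well in medium containing 20 nM camptothecin, exposed to pin-transferred compounds, and grown at 37 °C for at least 48 hr. Viability was read as ATP luminescence.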
IL-1B inflam inh – inflammasome signaling inhibition, IL-1 beta readout. THP-1 LPS/ATP IL-1B secretion, AlphaLISA, 16 h; hits give low values. activity change, % at 57.5 µM. 360,000 compounds, 4.7% hits. AID 743279; in the data active means activity change below about -50%; inconclusive means mostly about -30% to -49%
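Secreted IL-1B measured by AlphaLISA bead assay after 16 h compound exposure of THP-1 cells; compounds (final up to 57.5 uM) added 1 h before LPS (250 ng/mL) and ATP (1.25 mM) stimulation; lower signal means less secretion.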
HT1080 IDH1KD tx – toxicity to HT-1080 IDH1 knockdown cells (counter line); Potency, µM (top dose mostly 46.1 µM), for the others: top-dose activity, negative = toxicity, hits mostly cytotoxic; AID 686971; 360,000 compounds, 2% hits; HT-1080 IDH1 knockdown viability, ATP luminescence, 48 h;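 further: potency means the concentration at half of the fitted maximal effect; 0% = DMSO wells and -100% = cell-free medium wells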
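Viability of IDH1-knockdown HT-1080 fibrosarcoma cells was assessed by CellTiter-Glo after 48 h at 37 °C with titrated compound; concentration-effect curves were classified by fit quality and response size.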
TDP1 cell noCPT – qHTS for Inhibitors of human tyrosyl-DNA phosphodiesterase 1 (TDP1): qHTS in cells in absence of CPT | Potency, µM (top dose mostly 46.2 µM), for inactives: at the top dose activity change, negative = growth inhibition, most hits filed as inhibitors | 420,000 compounds, 15% hits | DT40 Tdp1-/- hTDP1 cells, no CPT, ATP luminescence, 48 h | AID 686978, 2013; further: potency means the concentration at half of the fitted maximal effect; nearly all actives have a fitted effect of over 55% in size
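Stably hTDP1-transfected Tdp1-null chicken DT40 cells were treated with library compounds minus camptothecin and grown for at least 48 hr at 37 °C, after which cellular ATP was quantified by luminescence.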
HT1080-NT tox – kills 2HG-producing HT-1080-NT fibrosarcoma cells; HT-1080-NT fibrosarcoma viability, CellTiter-Glo ATP luminescence, 48 h; Potency, µM (titrated, usually from 46.1 µM), without a hit: top-dose activity, negative = less viability, hits mostly cytotoxic; 360,000 compounds, 1.6% hits;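 further: NT is the 2HG producing partner of a matched IDH1 knockdown line; potency means the concentration at half of the fitted maximal effect; 0% = DMSO-treated cells and -100% = media-only wells without cells; nearly all actives have a fitted effect of over 55% in size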
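Compounds were tested in concentration-response format on HT-1080-NT cells for 48 hours at 37 degrees C. Cell viability came from CellTiter-Glo luminescence; curves were classified by r2, response magnitude and activity.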
uPA surface inh – cell surface uPA generation inhibition; cell surface uPA generation assay, qHTS; 330,000 compounds, 0.31% hits; Potency, µM (top dose mostly 38.3 µM), for inactives: at the top dose activity change, negative = inhibition, usual class: inhibitors; active means well fitted inhibition curve with a large enough effect; inconclusive means small, poorly fitted or top-dose-only effect; inactive means no such curve, though single readings can be large or run the other way; tested in mouse RAW 264.7 cells; further: potency means the concentration at half of the fitted maximal effect; nearly all actives have a fitted effect of over 55% in size
An asterisk follows results filed as active; i = inactive; ? = inconclusive; nt = no result given; [ ] = dose if it differs, or a comment. The list is not random: actives were taken first. Their share in the collection is about 19%. Unless noted, the call rests on the fitted dose curve; in most records, active means well fitted curve in the direction sought with a large enough effect; inconclusive means small, poorly fitted or top-dose-only effect, or another doubt; inactive means no such curve, though single readings can be large; an effect the other way counts as inactive or inconclusive. Unless noted, on the % scale 0 is the no-effect control and ±100 the full control effect.

SMILES	TDP1 cell CPT	IL-1B inflam inh	HT1080 IDH1KD tx	TDP1 cell noCPT	HT1080-NT tox	uPA surface inh
O=C(Cc1ccc(Cl)cc1)NCCc1ccc(F)cc1	-14%	-4	-1%	-20%	0%	-3%
CCS(=O)(=O)NC(C)C(c1cccs1)N1CCN(c2ccc(OC)cc2)CC1 (stereo not drawn)	21µM*	2	15%	23µM*	-4%	-4%
CCNc1ncc2nc(-c3ccc(OC)cc3)c(=O)n(-c3ccc(OC)cc3)c2n1	?	nt	nt	0.033µM*	nt	nt
c1coc(CNc2nc(-c3ccncc3)cs2)c1	?	-18	-4%	-21%	3%	-1%
CN(C(=O)c1cccc(NC(=O)Cc2ccc(NC(=O)C3CCCN(C(=O)C4CCC4)C3)cc2)c1)C1CCCCC1 (stereo not drawn)	23µM*	22	-1%	?	6%	-18%
O=S(=O)(c1ccc2c(c1)CCN2)N1CCCCCC1	-7%	nt	nt	-11%	nt	nt
Cc1ccc(NC(=O)c2nc[nH]c2C(=O)NCCCNC(=O)c2[nH]cnc2C(=O)Nc2ccc(C)cc2)cc1	16µM*	-19	15%	?	17%	1%
COc1ccccc1N1CCN(c2ncnc3c2nc2n3CCCC2)CC1	18µM*	nt	nt	18µM*	nt	nt
NC(=O)C1CCCN(Cc2ccc3c(c2)CN(Cc2ccccc2)CCO3)C1 (stereo not drawn)	6%[9.04 µM]	nt	nt	-18%	nt	nt
O=C(CSc1ccc(S(=O)(=O)N2CCOCC2)cn1)Nc1ccc(F)c(F)c1	16µM*	-15	?	16µM*	-21%	-24%
CC(=O)c1ccc(N=Nc2ccc(N)cc2)cc1	?	?	-16%	?	-3%	4µM*
Cc1cc(C)cc(NC(=O)C2CCCN(c3nnc(C)c4c(C)n(-c5ccccc5)nc34)C2)c1 (stereo not drawn)	23µM*	nt	nt	15µM*	nt	nt
O=C(NCCc1nnc2ccc(SCC(=O)N3CCCC3)nn12)c1ccccc1	9%	-16	11%	13%	0%	1%
Cc1ccc(-c2ccc([C@H]3[C@H]4C=CC[C@@H](C)[C@@H]4C(=O)N3Cc3ccccc3)c(F)c2)cc1	?	22	-14%	?	-6%	-14%
O=C(NCC(c1ccco1)N1CCc2ccccc2C1)C(=O)Nc1ccccc1F (stereo not drawn)	-55%	-5	-4%	-82%	6%	3%
O=C(Cc1ccccc1)c1ccc(O)cc1O	-11%	0	1%	-25%	0%	-1%
OCCC1CN(Cc2cnc(-c3cccc4ccccc34)nc2)CCN1C1CCCCC1 (stereo not drawn)	23µM*	-23	-9%	18µM*	0%	-26%
CCOC(=O)c1cnc2ccc(C)cc2c1Nc1ccc(OCc2ccccc2Cl)cc1	?	nt	nt	23µM*	nt	nt
O=S(=O)(/C(=C\c1ccc(C(F)(F)F)cc1)c1nc2ccccc2[nH]1)c1ccccc1	2.1µM*	-96*	1.5µM*	2.1µM*	1.8µM*	-10%
Fc1ccccc1N1CCN(c2c3c(nc4nncn24)CCC3)CC1	?	nt	nt	21µM*	nt	nt
Cc1c(NC(=O)COc2ccc(C(C)C)cc2)c(=O)n(-c2ccccc2)n1C	-18%	8	0%	-3%	0%	26%
COc1ccc(N=Cc2ccccc2O)cc1	-7%	-14	-22%	-7%	-13%	-10%
Cc1ccc(C)c(Nc2nc3c(S(=O)(=O)c4ccc(Br)cc4)nnn3c3ccsc23)c1	18µM*	nt	nt	21µM*	nt	nt
Cc1c(C(=O)NC(C)c2ccccc2)sc2ncnc(N(C)C3CCCCC3)c12 (stereo not drawn)	6.5µM*	nt	nt	?	nt	nt
Cc1cc(N/N=C/c2ccc([N+](=O)[O-])o2)nc2ccccc12	18µM*	-25	-14%	18µM*	-12%	-7%
SMILES	TDP1 cell CPT	IL-1B inflam inh	HT1080 IDH1KD tx	TDP1 cell noCPT	HT1080-NT tox	uPA surface inh
COc1cc2ccccc2cc1C(=O)Nc1ccccc1N1CCCC1	?	6	-3%	?	0%	2%
O=[N+]([O-])c1cccc(-c2nc(NCc3ccccc3)c3ccccc3n2)c1	?	19	-9%	?	0%	-4%
CCCCc1cc(=O)oc2cc(O)ccc12	-17%	42	-13%	?	-14%	-4%
CC(=O)N(C)c1ccc(NC(=O)c2ccc([N+](=O)[O-])cc2Cl)cc1	-28%	24	13%	-20%	21%	-2%
Cn1nc(C(=O)N2CCN(S(=O)(=O)/C=C/c3ccccc3)CC2)c2ccccc2c1=O	14%	-7	1%	?	4%	-9%
Cc1ccnc(NS(=O)(=O)c2ccc(NC(=O)c3snnc3C)cc2)n1	10%	-5	4%	10%	-3%	-2%
Cc1sc2ncnc(N3CCC(C(=O)NNC(=O)COc4ccc(Br)cc4)CC3)c2c1C	?	-1	-5%	23µM*	-10%	-8%
CCS(=O)(=O)N1CCC(C(=O)Nc2ccccc2OC)CC1	-9%	-9	0%	-6%	1%	12%
C=CCOC(=O)C1=C(C)NC(SC)=C(C#N)C1c1cccs1 (stereo not drawn)	?	-12	18µM*	?	9.2µM*	-11%
Cc1ccc(C)c(Nc2cc(C)nc(-c3ccccc3O)n2)c1	6.5µM*	0	?	5.8µM*	?	7.1µM*
NC(Cc1ccc(C(F)(F)F)cc1)c1csc(Nc2ccc(C(=O)NCc3ccco3)cn2)n1 (stereo not drawn)	15µM*	-13	7.3µM*	?	12µM*	nt
CC(C)(C)c1ccc(C(=O)NC(=O)COC(=O)c2ccc(Br)o2)cc1	?	-5	0%	?	8%	-7%
COc1cccc(NC(=O)CN(C)C(=O)c2cccc(S(=O)(=O)N3CCN(c4ccccc4)CC3)c2)c1	?	-4	-7%	-59%	0%	-11%
COCCNC(=O)C/C(C)=N/NC(=O)C(=O)NC1CCCCC1	1%	69	27%	1%	19%	1%
